The values below come from the supplement of paper PMC13380429.

Structures are written as SMILES.

This assay deals with Vero E6 infected with SARS-CoV-2. Nature of the assay: inhibition of SARS-CoV-2 cytopathic effect; higher = more antiviral protection, active = above 15. The conditions noted are these: 100 nM; 48 h. (Protection from cytopathic effect is a common read-out in antiviral testing.)
Take `Nc1nc(N)nc(NC2CC2)n1` [cyromazine]: the “inhibition of SARS-CoV-2 cytopathic effect” value (shortened to “inhibition”) was 2.15% (inactive).

Regarding `CC(C)(C)NC(=O)N[C@H](C(=O)N1C[C@H]2[C@@H]([C@H]1C(=O)NC(CC1CCC1)C(=O)C(N)=O)C2(C)C)C(C)(C)C` (some centres not stated) [Boceprevir], the “inhibition” value is -0.28% (inactive).

`COc1cc2c(cc1OC)-c1cc3nc4ccccc4nc3n1C(C)(C)C2`: the “inhibition” value is 1.86% (inactive).

For the molecule `CCOc1cc([C@@H](CS(C)(=O)=O)N2C(=O)c3cccc(NC(C)=O)c3C2=O)ccc1OC` [apremilast], the “inhibition” value was 1.6% (inactive).

Take `C=C1/C(=C\C=C2/CCC[C@]3(C)[C@@H]([C@H](C)CCCC(O)(C(F)(F)F)C(F)(F)F)CC[C@@H]23)C[C@@H](O)C[C@@H]1O` [falecalcitriol]: the “inhibition” value was -1.28% (inactive).

Regarding `C1CCN2C[C@@H]3C[C@@H](CN4CCCC[C@@H]34)[C@H]2C1` [sparteine-sulfate], the “inhibition” value is 3.05% (inactive).

Regarding `O=C(N[C@@H]1CC[C@@H](c2cccc(F)c2F)CN(CC(F)(F)F)C1=O)N1CCC(n2c(=O)[nH]c3ncccc32)CC1` [telcagepant], the “inhibition” value is 7.5% (inactive).

For `CC#CCC(C)[C@H](O)/C=C/[C@@H]1[C@H]2C/C(=C/CCCC(=O)O)C[C@H]2C[C@H]1O` (some centres not stated) [iloprost], the “inhibition” value is -0.18% (inactive).

Consider `O=C(NNc1nc2cc(F)ccc2n2cccc12)c1cnccn1`, for which the “inhibition” value was 0.63% (inactive).

In the case of `O=C(c1ccc(C(=O)N2CCC(N3CCCC3)CC2)c(Nc2ccccc2)c1)N1CCC(N2CCCC2)CC1`, the “inhibition” value is 0.31% (inactive).

Turning to `COc1cc(NS(=O)(=O)c2ccc(N)cc2)nc(OC)n1` [sulphadimethoxine], the “inhibition” value is 2.74% (inactive).

Consider `Cn1nc(C(C)(C)C)cc1C(=O)N[C@@H](Cc1cccc(Cl)c1)C(=O)NCC#N` [cathepsin-inhibitor-1], for which the “inhibition” value is -0.47% (inactive).

With `CCCCC[C@H](O)/C=C/[C@H]1[C@H](O)CC(=O)[C@@H]1CCCCCCC(=O)O` [alprostadil], the “inhibition” value is 0.04% (inactive).

With `Oc1cc(Cl)ccc1Oc1ccc(Cl)cc1Cl` [triclosan], the “inhibition” value is 1.39% (inactive).

For the molecule `COc1cc(C2Oc3cc([C@H]4Oc5cc(O)cc(O)c5C(=O)[C@@H]4O)ccc3OC2CO)ccc1O` (some centres not stated) [silibinin], the “inhibition” value is 0.27% (inactive).

With `CC(C)(C)c1nc(-c2cccc(NS(=O)(=O)c3c(F)cccc3F)c2F)c(-c2ccnc(N)n2)s1` [dabrafenib], the “inhibition” value was 0.25% (inactive).

In the case of `Clc1cccc(SC2CCNCC2)n1` [anpirtoline], the “inhibition” value was 1.08% (inactive).

Take `Clc1ccc(COC(Cn2ccnc2)c2ccc(Cl)cc2Cl)c(Cl)c1` (configuration not stated) [miconazole]: the “inhibition” value was -0.38% (inactive).

In the case of `O=C(NC1(c2ccccc2)CC1)c1c(CN2CCC(N3CCCCC3)CC2)c(-c2cccc(C(F)(F)F)c2)nc2cc(Br)ccc12`, the “inhibition” value was 1.73% (inactive).

Turning to `O=C(O)/C=C(/CC(=O)O)C(=O)O` [cis-aconitic-acid], the “inhibition” value was -3.45% (inactive).

For the molecule `CC(C)OC(=O)C1=CN(C(=O)c2ccc(F)c(F)c2)CC(C)(C)c2c1[nH]c1ccccc21`, the “inhibition” value is -3.38% (inactive).

In the case of `C[C@H](Cc1cc2c(c(C(N)=O)c1)N(CCCO)CC2)NCCOc1ccccc1OCC(F)(F)F` [silodosin], the “inhibition” value was 2.16% (inactive).

Regarding `O=C(O)c1cc(/N=N/c2ccc(S(=O)(=O)Nc3ccccn3)cc2)ccc1O` [sulfasalazine], the “inhibition” value is -0.23% (inactive).

For `CCCN(CCC)C(=O)C(CCC(=O)O)NC(=O)c1ccccc1` (configuration not stated) [proglumide], the “inhibition” value was -0.81% (inactive).

For `COc1ccc2cccc(CCNC(C)=O)c2c1` [agomelatine], the “inhibition” value is -2.18% (inactive).

In the case of `COc1cc(-c2cc(-c3cccc(O)c3)cnc2N)cc(OC)c1OC`, the “inhibition” value was -1.83% (inactive).

With `Cc1ccc(Nc2c(F)cccc2Cl)c(CC(=O)O)c1` [lumiracoxib], the “inhibition” value is -0.33% (inactive).

Turning to `CC(=O)OC[C@H]1O[C@@H](n2ccc(=O)[nH]c2=O)[C@H](OC(C)=O)[C@@H]1OC(C)=O` [uridine-triacetate], the “inhibition” value was 0.84% (inactive).

In the case of `CN(Cc1cc(Br)cc(Br)c1N)C1CCCCC1` [bromhexine], the “inhibition” value is 2.7% (inactive).

Take `Cc1cc(C(C)(C)C)cc(C)c1CC1=NCCN1` [xylometazoline]: the “inhibition” value was -5.88% (inactive).

For the molecule `OCc1cncc(F)c1` [5-fluoro-3-pyridyl-methanol], the “inhibition” value was -10.8% (inactive).

Take `O=C(O)c1ccccc1-c1ccc(C(F)(F)F)cc1` [xenalipin]: the “inhibition” value was 4.8% (inactive).
